Assay: T. brucei methionyl-tRNA synthetase enzyme inhibition – biochemical, radioactivity, round 1, late-stage follow-up (AID 743060)
Conditions: purified enzyme, radiolabel aminoacylation, scintillation, 2 h; at 1 µM; stronger effect = higher value

| Structure (SMILES) | inhibition [%] |
| --- | --- |
| O=C1CC(N(CCc2ccccc2)C(=S)Nc2ccccc2)C(=O)N1c1ccc(Br)cc1 (centres undefined) | 84.2 |
| Clc1ccc(-c2nnc(SCc3nc4ccccc4[nH]3)o2)c(Cl)c1 | 75.3 |
| COc1ccc(NC(=O)C2CC(=O)n3c(nc4ccccc43)N2)cc1 (centres undefined) | -18.5 |
| O=C(NCc1nc2ccccc2[nH]1)C1=C[C@@H](c2csc3ccccc23)C[C@@H](OCCCCO)O1 | 20.6 |
| COc1ccccc1NC(=O)Cn1cc(C(=O)C(=O)N2CCOCC2)c2ccccc21 | -14.4 |
| O=C(NCc1nc2ccccc2[nH]1)C1=C[C@@H](c2ccc(Br)cc2)C[C@@H](OCCCCO)O1 | 84.2 |
| C[C@H](O)[C@@H]1C(=O)N2CCc3c([nH]c4ccccc34)[C@@H]2C[C@@H]1N(C)Cc1ccc2c(c1)OCO2 | 1.98 |
| CCc1ccc2[nH]c3nc(SCC(=O)NCc4cccc(OC)c4)nnc3c2c1 | 4.75 |
| O=C(NCc1nc2ccccc2[nH]1)C1=C[C@H](C2CC2)C[C@H](OCc2ccc(CO)cc2)O1 | -3.3 |
| O=C1CC(NCCc2ccccc2)C(=O)N1c1ccc(Br)cc1 (centres undefined) | -6.51 |
| CCN(CC)C(=O)C(=O)c1cn(CC(=O)Nc2ccccc2OC)c2ccccc12 | -7.03 |
| Cc1ccc(C(=O)NCCc2nc3ccccc3[nH]2)cc1C | -10.8 |
| O=C(NNC(=O)c1ccc(-n2cncn2)c([N+](=O)[O-])c1)c1ccc(Cl)cc1 | 7.36 |
| COc1ccccc1NC(=O)CSc1nnc2c(n1)[nH]c1ccc(C)cc12 | 19.1 |
| COc1cccc(NC(=O)C2CC(=O)n3c(nc4ccccc43)N2)c1 (centres undefined) | 5.53 |
| Oc1c(Cl)cc(Cl)cc1CNc1nc2ccccc2[nH]1 | 88.3 |
| COc1cccc(NC(=O)CSc2nnc3c(n2)[nH]c2ccc(C)cc23)c1 | 97.7 |

| Structure (SMILES) | inhibition [%] |
| --- | --- |
| O=C(CN1CCSC1=NCc1ccccc1)c1ccc(Cl)c(Cl)c1 | -1.95 |
| CN1CC(=O)N2C(c3cccc([N+](=O)[O-])c3)c3[nH]c4ccccc4c3C[C@H]2C1=O (some centres undefined) | 57.7 |
| CC(CC(=O)Nc1cccc(Br)c1)=NNC(=O)c1ccc(O)cc1O | 36.5 |
| CCO[C@@H]1OC(C(=O)NCc2nc3ccccc3[nH]2)=C[C@H](c2ccc(Br)cc2)[C@H]1CCCO | 6.72 |
| O=C(NCCc1nc2ccccc2[nH]1)c1ccc(Cl)c(Cl)c1 | 74.6 |
| O=C(N/C(=C\c1cccnc1)c1nc2ccccc2[nH]1)c1cccc(Br)c1 | 14.4 |
| O=C(NCc1nc2ccccc2[nH]1)C1=C[C@H](c2ccc3c(c2)OCO3)C[C@H](OCCCCO)O1 | 5.68 |
| O=C(NCc1nc2ccccc2[nH]1)C1=C[C@H](c2csc3ccccc23)C[C@H](OCCCCO)O1 | 71.1 |
| Cc1[nH]c2ccc(Br)cc2c(=O)c1CN1CCCCCC1 | 19.4 |
| CC(=O)c1cn(CC(=O)Nc2cccc(C(F)(F)F)c2)c2ccccc12 | 20.1 |
| CN(Cc1cc(Cl)cc(Cl)c1)[C@H]1C[C@H]2c3[nH]c4ccccc4c3CCN2C(=O)[C@H]1CO | 95.1 |
| O=C(NCCc1nc2ccccc2[nH]1)c1ccc(Cl)cc1 | 20.1 |
| COc1ccccc1NS(=O)(=O)c1cccc(NC(=O)Nc2ccccc2)c1 | 57 |
| CCN(CC)C(=O)C(=O)c1cn(CC(=O)Nc2cccc(OC)c2)c2ccccc12 | 41.4 |
| CCN(CC)C(=O)C(=O)c1cn(CC(=O)Nc2cccc(C(F)(F)F)c2)c2ccccc12 | 95.4 |
| CC(C)OCCCN1CC(=O)N2C(c3cccc([N+](=O)[O-])c3)c3[nH]c4ccccc4c3C[C@H]2C1=O (some centres undefined) | 50 |
| CC(=O)c1c[nH]c(C(=O)NCc2cccc(C(F)(F)F)c2)c1 | 44.6 |

— PubChem BioAssay AID743060 (The Scripps Research Institute Molecular Screening Center, 2013)
